Screening data (PubChem)
ssDAF-12 act: S. stercoralis DAF-12 nuclear receptor activators, primary screen, cell-based, luminescence, HEK293, GRIP1 co-expression, lit1-tk-luc; Nuclear hormone receptor DAF-12 (Strongyloides stercoralis); AID 652126, 2013; 370,000 tested, 1% active; activation, % at 6.8 µM; HEK293 ssDAF-12/GRIP1 lit1-tk-luc reporter; % of 3 µM dafachronic acid response;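 active = activation above the mean over all tested compounds plus 3 SD, cut at about 0.9% in these data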;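 note: 0% = DMSO-only wells and 100% = 3 µM delta7-dafachronic acid wells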
DAX1 inh-1: DAX1 (NR0B1) inhibitors on StAR promoter, primary screen, cell-based, luminescence, SF-1 (NR5A1), full-length DAX-1; HEK293T StAR-luciferase reporter, SF-1/DAX-1 repression relief; inhibition, % at 6.8 µM; 370,000 tested, 1.1% active; AID 652010, 2013;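 active = inhibition above the mean over all tested compounds plus 3 SD, cut at about 3.6% in these data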;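 note: 0% = DAX-1 cells with DMSO and 100% = cells lacking DAX-1 with DMSO; higher inhibition means more luminescence from relief of DAX-1 repression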
hcDAF12 agonist: H. contortus DAF-12 nuclear receptor activators, primary screen, cell-based, luminescence, HEK293, lit1-tk-luc reporter; 370,000 tested, 1.4% active; AID 652067, 2013; HEK293 hcDAF-12 lit1-tk-luc reporter; 0% DMSO, 100% Δ7-dafachronic acid; activation, % at 6.8 µM;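 active = activation above the mean of all tested compounds plus 3 SD, cut at about 5.5% in these data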;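 note: 100% = response to 3 µM Δ7-dafachronic acid high control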
hgDAF12 agonist: H. glycines DAF-12 receptor agonists, primary screen, cell-based, luminescence, HEK293, GAL4 fusion, UAS-luciferase. activation, % at 6.8 µM. HEK293 GAL4-hgDAF12 UAS-luciferase reporter, agonist luminescence; normalized to butyrate control. Nuclear hormone receptor DAF-12 (Heterodera glycines), GAL4 fusion. 370,000 tested, 1.8% active;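 active = activation above a cutoff set at the mean of all screened compounds plus 3 SD, cut at about 10% in these data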;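 note: 0% = DMSO wells and 100% = sodium butyrate wells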
DAX1 inh-2: DAX1 (NR0B1) inhibitors, primary screen, cell-based, HEK293, Gal4-DAX1, luciferase luminescence; 340,000 tested, 0.99% active; HEK293 Gal4-DAX1 luciferase reporter; inhibition, % at 6.75 µM; AID 504766, 2011; Nuclear receptor subfamily 0 group B member 1 (Homo sapiens), P51843;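 active = inhibition above the mean over all tested compounds plus 3 SD, cut at about 4.2% in these data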;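 note: 0% = DAX1-transfected cells with DMSO and 100% = empty-vector control cells with DMSO; inhibition shows as a rise in luminescence from relieved DAX1 repression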
Target sequence (P51843 207-470 limits assumed): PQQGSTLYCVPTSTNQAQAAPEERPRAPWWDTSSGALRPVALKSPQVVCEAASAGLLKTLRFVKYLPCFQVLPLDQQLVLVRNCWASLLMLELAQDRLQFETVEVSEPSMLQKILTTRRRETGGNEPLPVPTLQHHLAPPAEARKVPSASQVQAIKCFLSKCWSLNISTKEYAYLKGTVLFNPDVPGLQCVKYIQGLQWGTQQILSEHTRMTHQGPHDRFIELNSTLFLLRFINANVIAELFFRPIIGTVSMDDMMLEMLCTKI
Active calls of the source: *; nt = no result given. Rows were chosen to be rich in hits. Some 4.1% of all compounds tested hit in one or more screens of this group.

SMILES	ssDAF-12 act	DAX1 inh-1	hcDAF12 agonist	hgDAF12 agonist	DAX1 inh-2
COc1ccc(NC(=S)Nc2ccc3nccnc3c2)cc1	-1	1	3	11*	0
O=C1c2oc3ccccc3c(=O)c2C(c2ccc(O)cc2)N1c1nccs1 (stereo unspecified)	-1	0	0	-3	6.1*
COc1ccc(C(=O)CC(=O)c2ccc(OC)cc2)cc1	-1	0	-1	1	2
Cc1cccc(CCNC(=O)c2ccc(Sc3ccccc3Cl)c([N+](=O)[O-])c2)c1	-1	-1	-3	-1	nt
O=C(Nc1ccc(CN2CCOCC2)cc1)c1ccco1	0	2	5.6*	7	2
Cc1nc(-c2cc(-c3ccc(Cl)cc3)no2)cs1	-1	1	0	3	4.5*
O=C(NNC(=O)c1ccc([N+](=O)[O-])cc1Cl)c1ccncc1	1.0*	1	3	3	1
O=C(Nc1ccccc1O)c1nc(Cl)ccc1Cl	2.5*	0	5.9*	0	2
CCOC(=O)c1sc2nc3c(SCCC#N)cc(C(=O)c4cc(F)ccc4O)cn3c(=O)c2c1C	1.5*	1	4	4	0
Cc1ccc(OC[C@@H](O)CN2CCC(C(O)(c3ccccc3)c3ccccc3)CC2)cc1	-1	0	1	-1	nt
CCOC(=O)c1c(CC(C)C)csc1/N=C/C1C(=O)CC(C)(C)CC1=O	-1	0	-2	-2	5.5*
Cc1ccc(C(=O)N/N=C\c2ccccn2)cn1	-2	0	0	1	2
O=C(NC1=NCCS1)c1ccc(C(F)(F)F)cc1	-1	1	1	6	1
Cc1ccc(/C=C/C(=O)Nc2nc3ccccc3[nH]2)cc1	1	2	5.8*	9	2
COc1ccc(/C=N/Nc2ccc(C(=O)O)cc2)cc1Br	-1	4.0*	4	4	-2
Cc1ccc(CC(=O)Nc2nc3c(s2)CCCC3)cc1	-1	-1	-1	-6	-2
